Screens as filed in PubChem.
Sampled rows, rich in hits. Any-hit rate of the full collection: about 11%.
FLuc inh: blocks purified firefly luciferase enzyme activity; P08659; purified P. pyralis luciferase, luminescence, biochemical; Potency, µM (highest dose often 115 µM), most hits filed as inhibitors; 76,000 tested, 2.5% active; AID 1347043; further: nearly all actives have a fitted effect of over 65% in size
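Luminescence read by CCD imaging after purified firefly luciferase (10nM final) was added to substrate buffer holding 10uM D-luciferin and 10uM ATP, pH 7.5, pre-dosed with compound.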
NIH3T3 tox: kills NIH 3T3 cells | Potency, µM (highest dose often 96.7 µM), for the others: at the highest dose activity change, negative = cytotoxicity, most hits filed as inhibitors | NIH 3T3 viability, CellTiter-Glo ATP luminescence, 48-72 h | 94,000 tested, 4.3% active; further: nearly all actives have a fitted effect of over 55% in size
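Mouse fibroblast NIH 3T3 cells, 400 per well, received compound via pintool and were incubated for 48 or 72 hr prior to CellTiter-Glo ATP luminescence measurement.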
HEK293 tox: HEK 293 cell cytotoxicity; HEK 293 viability, ATP luminescence (CellTiter-Glo), 48-72 h; Potency, µM (series often up to 115 µM), for inactives: at the top dose activity change, negative = cytotoxicity, actives largely listed as inhibitors; 94,000 tested, 6.6% active; AID 1345083; further: nearly all actives have a fitted effect of over 60% in size
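Pintool-delivered compounds were incubated with HEK 293 cells (250 cells/well) at 37 degree Celsius for 48 or 72 hr. ATP-dependent luminescence (CellTiter-Glo) then reported remaining viable cells.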
hNpr1 antagonist: antagonists of human natriuretic peptide receptor Npr1; P16066; HEK293 hNpr1 GloSensor cGMP, ANP-stimulated luminescence; Potency, µM (doses to about 46.3 µM), for the others: at the highest dose activity change, negative = inhibition, actives largely listed as inhibitors; 76,000 tested, 1.6% active; calls by dose curve; further: nearly all actives have a fitted effect of over 60% in size
Target sequence (P16066 whole entry, looked up): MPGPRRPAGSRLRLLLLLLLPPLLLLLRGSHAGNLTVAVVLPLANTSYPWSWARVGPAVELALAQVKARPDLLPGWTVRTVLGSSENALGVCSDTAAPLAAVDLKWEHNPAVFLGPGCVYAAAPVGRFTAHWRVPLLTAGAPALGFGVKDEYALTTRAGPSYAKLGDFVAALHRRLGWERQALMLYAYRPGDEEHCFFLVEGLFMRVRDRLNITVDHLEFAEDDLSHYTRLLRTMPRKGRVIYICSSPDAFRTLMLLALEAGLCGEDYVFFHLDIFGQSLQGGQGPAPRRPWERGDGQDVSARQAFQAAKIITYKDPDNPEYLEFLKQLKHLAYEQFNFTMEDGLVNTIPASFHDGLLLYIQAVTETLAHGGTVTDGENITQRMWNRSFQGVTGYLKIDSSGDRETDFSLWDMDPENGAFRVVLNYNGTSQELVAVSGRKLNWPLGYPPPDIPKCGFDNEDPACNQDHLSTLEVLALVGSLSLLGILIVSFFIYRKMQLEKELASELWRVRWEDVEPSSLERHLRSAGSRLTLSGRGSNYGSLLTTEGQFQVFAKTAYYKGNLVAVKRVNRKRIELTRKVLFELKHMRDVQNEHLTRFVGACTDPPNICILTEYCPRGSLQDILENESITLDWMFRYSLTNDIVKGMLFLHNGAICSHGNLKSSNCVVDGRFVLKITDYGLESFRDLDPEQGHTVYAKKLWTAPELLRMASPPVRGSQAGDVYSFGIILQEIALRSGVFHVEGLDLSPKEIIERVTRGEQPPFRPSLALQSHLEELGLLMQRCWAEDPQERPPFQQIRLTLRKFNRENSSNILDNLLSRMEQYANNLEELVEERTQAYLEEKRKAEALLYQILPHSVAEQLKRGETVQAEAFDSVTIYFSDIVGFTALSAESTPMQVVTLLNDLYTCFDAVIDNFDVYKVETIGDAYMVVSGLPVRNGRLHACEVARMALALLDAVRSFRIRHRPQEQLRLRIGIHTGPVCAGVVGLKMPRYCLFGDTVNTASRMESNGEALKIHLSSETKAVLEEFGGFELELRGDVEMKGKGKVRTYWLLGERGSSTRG
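Compound pre-incubated 30 min at room temperature on GloSensor-loaded HEK293 cells stably carrying hNpr1 and the pGS-40F cGMP biosensor. Stimulation uses hNppA at 0.1 nM final; luminescence is taken at baseline and 20 min post-agonist.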
Active calls of the source: *; ! = not active in a repeat; [ ] = remark or other dose. Unless noted, the call rests on the fitted dose curve; in most records, active means well fitted curve in the direction sought with a large enough effect; inconclusive means small, poorly fitted or top-dose-only effect, or another doubt; inactive means no such curve, though single readings can be large; an effect the other way counts as inactive or inconclusive. On the % scale 0 is the no-effect control and ±100 the full control effect; potency means the concentration at half of the fitted maximal effect.

`Cc1ccc(-c2cc(C(=O)NCc3ccc(C(F)(F)F)cc3)c3cnn(C)c3n2)c(C)c1` gave NIH3T3 tox inconclusive and HEK293 tox 35µM*.
Screening CN1C[C@H](C(=O)Nc2ccncn2)C[C@H]1c1cccc(C(F)(F)F)c1 returned FLuc inh inactive, NIH3T3 tox inconclusive, HEK293 tox inconclusive and hNpr1 antagonist -8%[70.6 µM].
Screening COCCCNC(=O)CC1CCCCN(Cc2ccccc2)C1=O (stereo not given) returned FLuc inh inactive, NIH3T3 tox -19%, HEK293 tox -13% and hNpr1 antagonist 1%.
`CC(C)NC(=O)c1cc(-c2ccccc2C(F)(F)F)nc2c1cnn2C` gave NIH3T3 tox inconclusive and HEK293 tox -13%.
`COc1ccc(C2Cn3nnc(C(=O)N4CCC(C(=O)NCCc5ccccc5)CC4)c3CO2)cc1` (stereo not given) gave FLuc inh inactive, NIH3T3 tox -12%, HEK293 tox 3% and hNpr1 antagonist 0%.
For O=C(C1CCN(c2nc(-c3ccccc3)nc3c2CCC3)CC1)N1CCNCC1 the results were FLuc inh inactive, NIH3T3 tox inconclusive, HEK293 tox inconclusive and hNpr1 antagonist 10%.
CC1CCCN1C(=O)c1cc(-c2cnn(C(C)C)c2)nc2cc(F)ccc12 (stereo not given) was read as FLuc inh inconclusive, NIH3T3 tox inconclusive, HEK293 tox -24% and hNpr1 antagonist -6%.
O=C(CC1=C2CCCCC2N(Cc2ccccc2)C1=O)N1CCc2ccccc2C1 (stereo not given) was read as FLuc inh inactive, NIH3T3 tox inconclusive, HEK293 tox 50µM* and hNpr1 antagonist 0%.
For COc1ccc(-c2noc(-c3cccn3CC(=O)N3CCC(C)CC3)n2)cc1F the results were FLuc inh 11µM*, NIH3T3 tox inconclusive, HEK293 tox -20% and hNpr1 antagonist -18%.
For COc1ccccc1-c1cccc(C(=O)N2CCC[C@H]2C(=O)NCc2ccc(C(F)(F)F)cc2)c1 the results were NIH3T3 tox inconclusive and HEK293 tox 79µM*.
For COCC1CN(C2CCC2)CC12CCN(C(=O)Cn1cccn1)CC2 (stereo not given) the results were FLuc inh inactive, NIH3T3 tox 4%, HEK293 tox -4% and hNpr1 antagonist -4%.
O=C(O)CCn1ncc2cc(OCC3CCN(C(=O)CC4CC4)CC3)ccc21 was read as FLuc inh inconclusive, NIH3T3 tox 50µM*, HEK293 tox 3%[172 µM] and hNpr1 antagonist 6%[70.6 µM].
For CN(C)C(=O)c1ccnc(-c2nnc3ccc(NC4CCCCC4)nn23)c1 the results were FLuc inh inactive, NIH3T3 tox inconclusive, HEK293 tox 1%[172 µM] and hNpr1 antagonist 4%[70.6 µM].
`CS(=O)(=O)N1Cc2ccccc2CC2(CCN(Cc3ccccn3)C2)C1` (stereo not given) gave NIH3T3 tox -5% and HEK293 tox -7%.
`COc1ccccc1-c1ccc(CN2CCC(NC(=O)C3CCCCC3)C2)cc1` (stereo not given) gave NIH3T3 tox 32µM*! and HEK293 tox inconclusive.
O=C(c1cc(F)cc(F)c1)N1CCC(Cc2nc(-c3ccc(F)cc3)no2)CC1 was read as FLuc inh inactive, NIH3T3 tox inconclusive, HEK293 tox inconclusive and hNpr1 antagonist inconclusive.
Cc1cc(CN2CCC3(C2)C(=O)N(Cc2ccccc2)c2ccccc23)no1 (stereo not given) was read as FLuc inh inactive, NIH3T3 tox inconclusive, HEK293 tox 50µM* and hNpr1 antagonist 11%.
COc1ccc(CCNC(=O)C2CCCN(Cc3cccc(-c4ccc(F)cc4F)c3)C2)cc1 (stereo not given) was read as NIH3T3 tox inconclusive and HEK293 tox 10µM*.
Screening O=C(c1ccccc1Cl)N1CCN(C(=O)c2nc3cccnc3n(CCc3ccccc3)c2=O)CC1 returned NIH3T3 tox -15% and HEK293 tox inconclusive.
O=C(Cn1ccn2nc(-c3ccc(F)cc3)c(CO)c2c1=O)N1CCC(Cc2ccccc2)CC1 was read as FLuc inh inactive, NIH3T3 tox -7%, HEK293 tox -3% and hNpr1 antagonist -16%.
Screening COCCS(=O)(=O)c1ncc(CN2CC[C@@H]3CCCC[C@H]3C2)n1Cc1ccccc1 returned FLuc inh inactive, NIH3T3 tox inconclusive, HEK293 tox 45µM* and hNpr1 antagonist -4%.
`Cc1ccc(CNC(=O)CCC2CCCN(S(=O)(=O)c3ccccc3F)C2)o1` (stereo not given) gave NIH3T3 tox -24% and HEK293 tox inconclusive.
COC(=O)c1ccc2nc(C[C@@H]3C[C@@H](C(C)C)[C@H](CNCc4ccccc4F)C=C3C)[nH]c2c1 was read as FLuc inh inactive, NIH3T3 tox 22µM*, HEK293 tox inconclusive and hNpr1 antagonist 4%.
`COc1ccc(C(=O)NC2CCCN(c3cc(-c4ccccc4)[nH]n3)C2)cc1` (stereo not given) gave FLuc inh 25µM*, NIH3T3 tox inconclusive, HEK293 tox inconclusive and hNpr1 antagonist 0%.
